This note sets out measurements from PubChem BioAssay AID602188 (Broad Institute, 2012).

Potency and affinity values are given separately. Results filed as inconclusive are left out. A call without a number means that no potency is given here. Activity calls are given as the source filed them.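 The calls were made as follows: active = compounds whose fitted curve lowers viable cell signal, with half-maximal concentration at most twice the top tested dose; inconclusive = flat curve showing 30 to 70% toxicity, or poor fit; inactive = the rest.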

The nature of the experiment: NIH-3T3 fibroblast cytotoxicity, dose response, cytotoxicity control for antifungal single agent project, cell-based, Alamar Blue, dry powder (AID 602188). To be noted: NIH-3T3 fibroblast viability, Alamar Blue fluorescence, 48 h; series mostly up to 26 µM. For orientation: Alamar Blue is a resazurin reagent that responds to reducing activity.
Regarding `O=C(Nc1nc(-c2ccc3c(c2)CCCC3)cs1)c1ccccc1`, the compound was called inactive.
The result for `CCOC(=O)N1C(=O)C2(CCCCC2)N(c2ccc(C)cc2)C1=S` reads “inactive”; that for `NC(=O)c1cccc(C(=O)Nc2nc(-c3ccc4c(c3)CCCC4)cs2)c1`, “inactive”.
In the case of `O=C(Nc1nc(-c2ccccc2)cs1)c1ccc(Br)s1`, the compound was called inactive.
